This is part of a sample that, as a whole, favours compounds with a hit. Of some 79,000 tested, about 15% had one in any assay. No stated cut-off is given here; in the data, active means growth inhibition above about 70%; inactive means the rest.
Tests used:
[1] = NCI Yeast Anticancer Drug Screen. Data for the rad50 strain (AID 155);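 further: 0% = growth of vehicle-only cultures of the same strain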; conditions: S. cerevisiae rad50 strain growth inhibition; at 50.0 µM; stronger effect = higher value
In short: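 Growth of the mutant yeast was measured after compound exposure and referenced to vehicle-treated cultures.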

[2] = NCI Yeast Anticancer Drug Screen. Data for the mec2-1 strain (AID 157); conditions: S. cerevisiae mec2-1 strain, at 50.0 µM, stronger effect = higher value
In short: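 Each compound was tested on mec2-1 yeast, a strain altered in DNA damage repair or cell cycle control. Growth inhibition is reported relative to vehicle.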

[3] = NCI Yeast Anticancer Drug Screen. Data for the sgs1 mgt1 strain (AID 161);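 further: 0% = growth of cultures given vehicle only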; conditions: S. cerevisiae sgs1 mgt1 strain, at 50.0 µM, stronger effect = higher value
In short: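 Mutant yeast exposed to compound; growth scored against vehicle-only wells.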

[4] = NCI Yeast Anticancer Drug Screen. Data for the cln2 rad14 strain (AID 165);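 further: 0% = growth equal to vehicle treated cultures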; conditions: S. cerevisiae cln2 rad14 strain, at 50.0 µM, stronger effect = higher value
In short: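 Test compounds were added to cln2 rad14 yeast cultures; inhibition of growth was then determined by comparison with vehicle treatment.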

[5] = NCI Yeast Anticancer Drug Screen. Data for the bub3 strain (AID 167); conditions: S. cerevisiae bub3 mutant strain, at 50.0 µM, stronger effect = higher value
In short: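 Whole-cell yeast assay. The mutant strain was incubated with compounds, and growth inhibition was determined by comparison with vehicle-treated cells.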

[6] = NCI Yeast Anticancer Drug Screen. Data for the mlh1 rad18 strain (AID 175); conditions: S. cerevisiae mlh1 rad18 strain growth inhibition; at 50.0 µM; stronger effect = higher value
In short: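 Inhibition values reflect reduced growth of mutant yeast versus vehicle-treated controls following compound exposure; the mutations affect DNA damage repair.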

Measured: growth inhibition

O=C1CN(c2ccc(Cl)cc2)C(=O)CN1/N=C/c1ccc(O)c(O)c1
inactive: [1] -37.1% | [2] -10.8% | [3] 4.4% | [4] -16.9% | [5] -7.65% | [6] -4.95%

CC1CSC(=S)N1C(=O)N1C(=S)SCC1C (stereo not drawn)
inactive: [1] -42.4% | [2] -56.8% | [3] -52.9% | [4] -10.8% | [5] -43.9% | [6] -35.5%

CCOc1cc2c(cc1C(CC)c1ccccc1)OCO2 (stereo not drawn)
inactive: [1] 6.75% | [2] 12.6% | [3] 9.75% | [4] 3% | [5] 17.6% | [6] 14.7%

O=C(c1ccccc1)c1ccccc1O
inactive: [1] -16.6% | [2] -10.7% | [3] 11.4% | [4] 6.95% | [5] 10.7% | [6] 2.9%

CC1(c2ccc(Cl)s2)NC(=O)NC1=O (stereo not drawn)
inactive: [1] -1% | [2] -4.65% | [3] -6.45% | [4] -45.8% | [5] 1.9% | [6] -13.5%

O=C(O)C#Cc1ccccc1
inactive: [1] 25.7% | [2] -27.9% | [3] -1.8% | [4] 2.6% | [5] -23.2% | [6] 0.3%

O=C(Nc1cccc([N+](=O)[O-])c1)c1ccc(Cl)cc1
inactive: [1] -5.95% | [2] -10.8% | [3] 8% | [4] -49.5% | [5] -9.5% | [6] -3.95%

O=C(Nc1cc([N+](=O)[O-])ccc1F)Oc1ccc(OCc2ccccc2)cc1
inactive: [1] 11.9% | [2] -1.5% | [3] 9.9% | [4] -47.2% | [5] -2.55% | [6] 18.2%

Nc1ccc(N=Nc2ccncc2)c2ccccc12
inactive: [1] 31.7% | [2] 22.5% | [3] 4.1% | [4] -15.1% | [5] 28% | [6] 19.7%

O=C(O)COc1c2occc2cc2ccc(=O)oc12
inactive: [1] 7.9% | [2] -12.4% | [3] 22.7% | [4] 1.55% | [5] -3.1% | [6] 6%

CCOC(=O)c1cnc2cc(C)cc(C)c2c1Nc1ccc2c(c1)OCO2
inactive: [1] -8.15% | [2] -4.65% | [3] -12.3% | [4] -36% | [5] 5.45% | [6] -2.9%

Cn1cnc(CCc2ccccc2)n1
inactive: [1] -8.95% | [2] -3.05% | [3] -24.2% | [4] -19% | [5] -24.1% | [6] -11.2%

CC(=O)C(C(C)=O)C(c1ccccn1)C(C(C)=O)C(C)=O
inactive: [1] -6.7% | [2] -0.65% | [3] -4.05% | [4] -0.65% | [5] 6.8% | [6] -6.45%

C[N+]1(C)CCN(S(=O)(=O)c2ccccc2)c2ccccc21
inactive: [1] -10.1% | [2] -13.4% | [3] -4.35% | [4] -7.95% | [5] -19.6% | [6] -18.4%

Cc1nc(C(N)=O)c(=O)[nH]c1C
inactive: [1] 2.25% | [2] 2.3% | [3] 8% | [4] -22.9% | [5] 2.65% | [6] 13.7%

C[Si](C)(OCCS(=O)(=O)O)C1S(=O)(=O)OCCOS1(=O)=O
inactive: [1] -18.7% | [2] -21.4% | [3] -12.9% | [4] 8.6% | [5] -16.8% | [6] -18.4%

N#C/C(=C\n1c(=S)[nH]c2ccccc21)c1nc2ccccc2s1
inactive: [1] -2.85% | [2] -4.45% | [3] -9.15% | [4] -4.15% | [5] 4.25% | [6] 36.8%

CO/C(=N\N=C\c1cccc(C(F)(F)F)c1)c1ccncc1
inactive: [1] 27.3% | [2] 6.4% | [3] -2.2% | [4] -6.05% | [5] 5.1% | [6] 12.2%

CC(C)C[N+](=O)[O-]
inactive: [1] -23.4% | [2] -21.1% | [3] -4.05% | [4] -12.7% | [5] -1.25% | [6] 11.3%

Cc1cc(=O)oc2cc3c(cc12)Oc1ccccc1O3
inactive: [1] -6.85% | [2] -11.2% | [3] -0.95% | [4] 3.5% | [5] 5.8% | [6] -5%

COc1cc(C(=O)O)c(Cc2ccccc2)c(OC)c1O
inactive: [1] 9.8% | [2] 5.95% | [3] 1.05% | [4] 5.6% | [5] 9.05% | [6] -3.2%

CCCCCC/C=C/CCCCCCCC(=O)O
inactive: [1] 3.15% | [2] -25.1% | [3] 5.3% | [4] -9.9% | [5] -1.75% | [6] -16.9%

CCOC(=O)NC(Nc1cccc(C(F)(F)F)c1)(C(F)(F)F)C(F)(F)F
inactive: [1] 1.45% | [2] -10.3% | [3] -38.5% | [4] 7.7% | [5] -15.6% | [6] -3.3%

CCc1ccc(C(=O)CN2CCCc3ccccc32)cc1
inactive: [1] -13.4% | [2] 0.7% | [3] -6.55% | [4] -17.2% | [5] 1.95% | [6] -13.8%

CC(C)c1ccc(/C=C2\C=Nc3ccccc32)cc1
inactive: [1] 15.8% | [2] 11.7% | [3] 28.9% | [4] 5.2% | [5] 50.7% | [6] 20.6%

CCCCCC(C)C(C#N)C(=O)OCC (stereo not drawn)
inactive: [1] 1.2% | [2] -18.4% | [3] -14.4% | [4] -3.75% | [5] -18.9% | [6] -20.9%

CCCCCCCC(=O)NN(Cn1c(=S)sc2ccccc21)Cn1c(=S)sc2ccccc21
inactive: [1] 32% | [2] 9.25% | [3] 26.7% | [4] 21.7% | [5] -2.7% | [6] 6.65%

CCOC(=O)c1nc2c(C)nc(N)nc2[nH]c1=O
inactive: [1] -0.35% | [2] -1.2% | [3] -12% | [4] -32.1% | [5] -5.6% | [6] -3.1%

CC1(C)N(/N=C/c2ccccc2)C(c2ccccc2)C(c2ccccc2)N1/N=C/c1ccccc1 (stereo not drawn)
inactive: [1] -8.95% | [2] -6.45% | [3] 6.25% | [4] -11.3% | [5] 2.65% | [6] 9.75%

CCC(C)n1c(C)nc2cc(C(F)(F)F)cc(N)c21 (stereo not drawn)
inactive: [1] 20.7% | [2] 18.4% | [3] 8.4% | [4] -31.2% | [5] 11.6% | [6] 15.2%

NC(CCSc1ccccc1)C(=O)O (stereo not drawn)
inactive: [1] -0.7% | [2] 8.35% | [3] -9.85% | [4] -34.5% | [5] -29.3% | [6] -5.45%

C/C(C#N)=C1/Nc2ccccc2NC1=O
inactive: [1] 0.55% | [2] 9.25% | [3] -24.6% | [4] -10.4% | [5] 15.1% | [6] 4.55%

O=[N+]([O-])c1ccc(S(=O)(=O)c2ccc(N=Cc3ccc(C=Nc4ccc(S(=O)(=O)c5ccc([N+](=O)[O-])cc5)cc4)cc3)cc2)cc1
inactive: [1] 6.85% | [2] 3.25% | [3] 1.15% | [4] -5.45% | [5] -4.55% | [6] -5.85%

Cc1c(-c2ccccc2)c2ccccc2c2ccccc12
inactive: [1] -10% | [2] -15.6% | [3] -4.25% | [4] 0.1% | [5] 2.2% | [6] -14.4%

COc1ccc(C2Cc3cc(OC)c(OC)cc3C(c3ccccc3)N2)cc1OC (stereo not drawn)
inactive: [1] 8.7% | [2] 18.7% | [3] 16.7% | [4] 12.5% | [5] -1.25% | [6] 30.5%

CC(C)(C)C1COC(c2ccccc2)(c2ccccc2)C1 (stereo not drawn)
inactive: [1] -24.6% | [2] -1.55% | [3] 8.7% | [4] -26.5% | [5] -2.4% | [6] -15.3%

CSc1c(C#N)c(N)n2c1C(=O)N(c1ccccc1)C2=S
inactive: [1] -52.7% | [2] 25.6% | [3] -26.9% | [4] 20.1% | [5] 26.1% | [6] -4.8%

CC(C)(c1ccc(C(=O)O)cc1)c1ccc(C(=O)O)cc1
inactive: [1] -1.65% | [2] 5.05% | [3] -1.1% | [4] -5.7% | [5] -14.5% | [6] -9.15%
